Screening data deposited in PubChem by National Center for Advancing Translational Sciences (NCATS).
The list is not random: actives were taken first. Their share in the collection is about 5.6%.
Six1-Eya2 blk = Six1/Eya2 interaction inhibition. AlphaScreen GST-Six1/His-Eya2 binding, biochemical; hits give low values. activity change, % (concentration not given with the values). 360,000 compounds, 0.56% hits. AID 651725; in the data active means activity change below about -65%; inconclusive means mostly about -30% to -63%
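AlphaScreen luminescence read after one hour at 37 °C in darkness. Pin-transferred compounds met GST-Six1 and His-Eya2 protein (5X stock 250 nM/500 nM) plus glutathione donor and Ni-chelate acceptor beads (5X, 50 ug/mL).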
RORgamma inh = inhibitors of mouse ROR gamma transcriptional activity; AID 2551; 310,000 compounds, 5.4% hits; Drosophila S2 Gal4-RORgamma UAS-luciferase reporter, 20 h; P51450; Potency, µM (top dose mostly 53.6 µM), for the others: at the highest dose activity change, negative = inhibition, usual class: inhibitors; further: potency means the concentration at half of the fitted maximal effect; nearly all actives have a fitted effect of over 60% in size
Target sequence (P51450 whole entry, looked up, the tested form may be a part): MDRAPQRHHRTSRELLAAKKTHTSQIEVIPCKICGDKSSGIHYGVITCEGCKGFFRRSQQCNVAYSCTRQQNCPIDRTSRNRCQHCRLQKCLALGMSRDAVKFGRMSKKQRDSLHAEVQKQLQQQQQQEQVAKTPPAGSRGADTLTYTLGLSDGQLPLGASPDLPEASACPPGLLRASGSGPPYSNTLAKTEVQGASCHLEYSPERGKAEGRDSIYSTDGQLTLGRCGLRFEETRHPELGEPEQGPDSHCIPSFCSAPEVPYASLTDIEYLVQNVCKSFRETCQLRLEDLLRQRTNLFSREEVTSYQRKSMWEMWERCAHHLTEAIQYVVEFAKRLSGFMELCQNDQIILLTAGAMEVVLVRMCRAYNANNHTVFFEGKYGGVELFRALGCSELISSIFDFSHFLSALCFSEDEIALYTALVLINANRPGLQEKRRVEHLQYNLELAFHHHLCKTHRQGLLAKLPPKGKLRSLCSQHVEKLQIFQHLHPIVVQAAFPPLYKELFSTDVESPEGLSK
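Stable Schneider cell line, Gal4 DNA-binding domain fused to ROR gamma, UAS-luciferase. Cmpd 1 hr RT → CuSO4 700 uM final → 20 hr RT → luciferase reagent 10 min → luminescence.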
CtBP-E1A inh = blocks the CtBP interaction with E1A; AlphaScreen GST-E1A/His-CtBP binding, 1536-well; hits give low values; activity change, % (concentration not given with the values); 340,000 compounds, 0.49% hits; in the data active means activity change below about -65%; inconclusive means mostly about -30% to -63%
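In 5 uL wells, 23 nL compound meets equimolar GST-E1A and His-CtBP (5X stock 125 nM each) for 2 h, 37 °C. Beads (5X, 50 ug/mL) then 1 h, 37 °C, dark.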
PKM2 act = increases activity of human pyruvate kinase M2; P14618; purified PKM2, Kinase-Glo ATP luminescence, activation; response scale: 0% is enzyme alone, no compound; Potency, µM (titrated, usually from 57.5 µM), without a hit: at the top dose activation, most hits filed as activators; 260,000 compounds, 0.34% hits; AID 1631; further: potency means the concentration at half of the fitted maximal effect; nearly all actives have a fitted effect of over 55% in size
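hPK-M2, >95% pure; 0.1 mM ADP / 0.5 mM PEP final; imidazole pH7.2 buffer w/ 7 mM MgCl2, 50 mM KCl; 1 h RT; Kinase-Glo lum. Intermediate enzyme activity for dual inhibitor/activator qHTS.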
Gal4-VP16 FLuc = counter-screen for ROR gamma inhibitors: Gal4-VP16 reporter. Drosophila S2 Gal4-VP16 UAS-luciferase, luminescence, 20 h. 310,000 compounds, 3.5% hits. AID 2546. Potency, µM (doses to about 53.6 µM), without a hit: at the highest dose activity, negative = inhibition, usual class: inhibitors;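 further: Gal4-VP16 expression switched on by copper sulfate through the metallothionein promoter; potency means the concentration at half of the fitted maximal effect; nearly all actives have a fitted effect of over 50% in size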
The depositor's hits bear a star; ? = inconclusive; nt = no result shown; [ ] = another dose, or the depositor's remark. Unless noted, the call rests on the fitted dose curve; in most records, active means well fitted curve in the direction sought with a large enough effect; inconclusive means small, poorly fitted or top-dose-only effect, or another doubt; inactive means no such curve, though single readings can be large; an effect the other way counts as inactive or inconclusive. On the % scale 0 is the no-effect control and ±100 the full control effect.

SMILES	Six1-Eya2 blk	RORgamma inh	CtBP-E1A inh	PKM2 act	Gal4-VP16 FLuc
COCCNC(=O)C1(C)CCN(C(=O)c2oc3ccccc3c2C)C1 (stereo not drawn)	6.1	nt	-23.2	nt	nt
Fc1ccccc1/C=N/Nc1nc2ccccc2o1	8.0	6.31µM*	0.6	nt	11.2µM*
COc1ccc(OC)c(CNS(=O)(=O)c2cc(CN3C(=O)c4cccnc4C3=O)ccc2OC)c1	-2.3	?	-5.7	nt	?
COc1ccccc1-c1nnc(NC(=O)c2ccc(S(=O)(=O)N(C)Cc3ccccc3)cc2)o1	-15.4	0.316µM*	-21.9	-0.5%	0.0028µM*
C=CCn1c(=S)[nH]c2ccccc2c1=O	5.5	5.62µM*	-2.7	9.8%	4.47µM*
CNC(=O)c1c(NC(=O)c2ccc(S(=O)(=O)N3CCCCC3)cc2)sc2c1CCN(C(C)C)C2	0.5	15.7%	-3.0	0.3%	-4.1%
Cn1c(-c2csc(-c3ccccc3)n2)n[nH]c1=S	0.5	6.7%	-9.3	-3.7%	-5.1%
O=c1c2ncn([C@@H]3O[C@@H]4COP(=O)(O)O[C@H]4[C@H]3O)c2nc2[nH]c(-c3ccccc3)cn12	nt	21.5%	nt	nt	-6.9%
S=C(Nc1ccc(Cl)cc1)c1nc2ccccc2s1	?	0.316µM*	?	1.2%	1.41µM*
COc1ccc(/C=C2/SC(=S)NC2=O)cc1OCc1ccccc1	-18.0	?	-1.1	1.1%	17.8µM*
Nc1nc(N)c2[nH]c(-c3ccccc3)nc2n1	-17.7	9.2%	0.1	-3.0%	-3.3%
COCCCN1CN(S(=O)(=O)c2ccc(C)cc2C)c2nc3ccccc3nc21	3.0	19.8%	nt	-0.1%[0.46 µM]	-2.1%
CCn1c(=S)[nH]c2cc(C(=O)OC)ccc2c1=O	1.9	12.6µM*	-0.4	4.1%	11.2µM*
CC(C)Cn1c(=S)[nH]c2cc(Cl)ccc21	-5.5	1.58µM*	-13.1	-0.5%	?
CCOc1ccccc1C(=O)NC(C(=O)OCC(=O)Nc1nnc(-c2ccccc2)o1)C(C)C (stereo not drawn)	?	2.24µM*	?	-12.1%	5.01µM*
C=CCn1cnc2c(nnn2-c2ccc(C)c(C)c2)c1=O	3.5	27.6%	3.7	2.6%	-3.3%
Cc1cc(OC(C)C(=O)N2C[C@H]3C[C@@H](C2)c2cccc(=O)n2C3)c2c(C)c(C)c(=O)oc2c1 (stereo partly drawn)	0.3	?	7.6	0.4%	-21.9%
COc1ccccc1NC(=S)NC(=O)c1ccc(Cn2cc(Br)cn2)cc1	-6.9	7.94µM*	-8.0	2.0%	?
Cc1ccc(NC(=O)C2=C(c3ccccc3)S(=O)(=O)CCS2(=O)=O)cc1	?	0.631µM*	-7.6	nt	5.01µM*
S=C(Nc1ccc(Br)cc1)Nc1ccc2c(c1)OCCO2	-5.1	17.8µM*	1.5	-2.9%	?
COc1ccc(CCNC(=S)Nc2ccc(C(C)C)cc2)cc1	-14.5	2.51µM*	nt	13.4%	?
Nc1c(C(=O)OCC2CCCO2)c2nc3ccccc3nc2n1C1CCCC1 (stereo not drawn)	15.1	0.9%	12.9	-1.8%	-4.5%
O=C(NNC(=O)c1ccccc1O)c1ccc(Cl)cc1	-2.3	8.91µM*	-5.3	-1.7%	?
CCN(CC)S(=O)(=O)c1cccc(C(=O)N/N=C/c2cccc(O)c2O)c1	-87.1*	1.0%	-93.2*	-3.4%	-13.3%
Cn1c(CSc2nc3ccccc3s2)n[nH]c1=S	-0.9	?	-1.1	1.6%	-5.8%[0.365 µM]
SMILES	Six1-Eya2 blk	RORgamma inh	CtBP-E1A inh	PKM2 act	Gal4-VP16 FLuc
Nc1ccc(O)c2c1C(=O)c1ccccc1C2=O	-84.5*	4.6%	-86.0*	-0.3%	-6.5%
CC(=O)N1CCc2cc(S(=O)(=O)NC3CCCc4ccccc43)ccc21 (stereo not drawn)	0.0	?	-7.7	-13.7%	20µM*
O=[N+]([O-])c1ccc(CCO)cc1	nt	4.4%	nt	nt	2.7%
Cc1cc2n(n1)SC(Nc1ccc(F)cc1)N2 (stereo not drawn)	3.5	?	-1.3	-1.0%	?
CSCCC(NS(=O)(=O)c1ccccc1F)C(=O)Nc1ccncc1 (stereo not drawn)	3.2	nt	1.3	nt	nt
N/N=C(/Cc1nc2ccccc2[nH]1)c1ccc([N+](=O)[O-])cc1	-12.6	14.1µM*	-27.6	2.7%	?
CCOC(=O)Cc1c(C)nc2c(-c3ccccc3)c[nH]n2c1=O	-6.4	7.94µM*	-1.1	-8.5%	-7.0%[0.365 µM]
S=C1NCN(Cc2cccnc2)CN1	10.4	12.0%	19.1	-4.6%	-3.6%
O=C(NNc1nc2cc3c(cc2s1)OCCO3)c1ccc(F)cc1	-2.1	2.82µM*	2.0	2.0%	?
C=CC(=O)OCCCC	nt	-9.4%	nt	nt	9.2%
CC(=O)c1cccc(NC(=S)NC(=O)CC(C)(C)C)c1	1.7	12.6µM*	6.4	0.0%	?
Cc1ccccc1OCc1nc2ccccc2c(=O)n1N	1.5	27.6%	2.3	1.0%	11.6%
O=C(Cc1cccs1)NNC(=S)NC(=O)c1ccccc1	-0.4	7.94µM*	3.8	-8.6%	10µM*
CC(O)CNCCNCc1c(OCc2ccccc2)ccc2ccccc12 (stereo not drawn)	17.5	?	50.6	-1.7%	22.4µM*
